PubChem BioAssay AID1851 (National Center for Advancing Translational Sciences (NCATS), 2009)
Among all 16,000 compounds or so, about 5,700 (36%) were called active. About 24% were inconclusive and are not listed. This is one part of the list. Unmarked numbers belong to inactive results. The call rests on the fitted dose curve; in most records, active means well fitted curve in the direction sought with a large enough effect; inconclusive means small, poorly fitted or top-dose-only effect, or effect the other way; inactive means no such curve, though single readings can be large or run the other way.
On the % scale 0 is the no-effect control and ±100 the full control effect.

Each molecule was assayed against Cytochrome P450 1A2 (Homo sapiens) (UniProt P05177) (assay: Cytochrome panel assay with activity outcomes). Conditions: recombinant CYP, pro-luciferin dealkylation, luminescence, p450-cyp1a2; series mostly up to 57.1 µM; activity, negative = inhibition: at the top concentration.
Sequence of Cytochrome P450 1A2 (Homo sapiens) (P05177 whole entry, looked up): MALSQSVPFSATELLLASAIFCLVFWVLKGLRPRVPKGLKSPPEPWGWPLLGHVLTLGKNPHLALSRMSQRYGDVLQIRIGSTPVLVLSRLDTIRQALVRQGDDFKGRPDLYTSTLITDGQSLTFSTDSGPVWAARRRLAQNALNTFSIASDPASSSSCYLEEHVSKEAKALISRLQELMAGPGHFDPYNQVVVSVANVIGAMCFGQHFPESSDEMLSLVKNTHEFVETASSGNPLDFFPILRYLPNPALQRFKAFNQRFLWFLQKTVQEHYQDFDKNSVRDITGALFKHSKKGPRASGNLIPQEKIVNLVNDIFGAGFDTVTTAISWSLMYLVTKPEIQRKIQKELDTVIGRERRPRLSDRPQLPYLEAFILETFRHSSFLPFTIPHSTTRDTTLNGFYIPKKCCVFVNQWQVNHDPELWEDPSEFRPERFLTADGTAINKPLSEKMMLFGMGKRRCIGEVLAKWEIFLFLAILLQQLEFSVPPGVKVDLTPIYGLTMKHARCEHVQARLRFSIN
For O=C(O)[C@@H]1CS[C@@]2(CCCN(Cc3ccccc3)C2)N1, the “activity, negative = inhibition” value was -12% [at 2.29 µM]. With CC(=O)OC[C@H]1O[C@@H](O/N=C\[C@@H](C)[C@H](OCc2ccccc2)C(C)C)[C@H](OC(C)=O)[C@@H](OC(C)=O)[C@H]1OC(C)=O the activity, negative = inhibition was -8.7% [at 11.4 µM]. COc1cccc([C@H]2Oc3ccc(OC)cc3/C(=N\O[C@@H]3O[C@H](COC(C)=O)[C@H](OC(C)=O)[C@H](OC(C)=O)[C@H]3OC(C)=O)[C@@H]2O)c1 gave an activity, negative = inhibition of 2.78% [at 11.4 µM]. In the case of CC(=O)c1sc(NC(=O)C(C)C)nc1C, the AC50 is reported as 10 µM (active). For COc1ncc2nc(-c3cc(F)cc(F)c3)c(=O)n(C3CC3)c2n1, the AC50 was 1.58 µM (active). Molecule O=[N+]([O-])c1ccc(S(=O)(=O)Cc2ccccc2)c2nonc12 has an activity, negative = inhibition of -5.25% [at 2.29 µM]. N#Cc1ccc(CN2CC3(CCN(C(=O)c4cc(C(F)(F)F)cc(C(F)(F)F)c4)CC3)C2)cc1 was tested, and the “activity, negative = inhibition” value was -2.91%. CC(C)CC1NC(=S)N(C2CCCCC2)C1=O (centres undefined) was tested, and the AC50 was “inactive”. CN(C)Cc1cc(C(C)(C)C)ccc1-c1ccc(C(C)(C)C)cc1CN(C)C showed an activity, negative = inhibition of -17.9% [at 2.29 µM]. COC(=O)[C@]1(C)CCC(c2ccc(C)cc2)=C(CC(=O)O)C1 showed an activity, negative = inhibition of -8.38% [at 2.29 µM]. With Cc1noc(C)c1-c1nccc(NCc2cccnc2)n1 the AC50 was 0.158 µM (active). CCCCOc1ccc(C(=O)NCc2ccco2)cc1 was tested, and the AC50 was 1.26 µM (active). COCCNc1cc(-c2ccccc2C)ncn1 was tested, and the AC50 was 15.8 µM (active). In the case of Cc1ccc(NC(=O)CN2C(=O)S/C(=C\c3cccn3C)C2=O)cc1, the “activity, negative = inhibition” value is reported as -13.8%. CCCCNC(=O)CSc1nc2ccccc2c(=O)n1CCNC(C)=O was tested, and the “activity, negative = inhibition” value was -6.64%. COc1ccc(-n2c(=O)c(-c3cccc(C#N)c3)nc3cnc(N4CCNCC4)nc32)cc1 was tested, and the AC50 was 15.8 µM (active). In the case of CCOc1c(OC(C)=O)ccc(/C=C2\N=C(SCC)SC2=O)c1[N+](=O)[O-], the AC50 is reported as 0.631 µM (active). For C/C(=N/NC(=O)Cc1cccn1C)c1ccccc1, the AC50 was 20 µM (active). For CC(C)c1nnc(NC(=O)CCC(=O)N2CCN(c3ccccn3)CC2)s1, the “activity, negative = inhibition” value was -0.62%. For COc1ccc(NC(=O)N2CCCC3(CCN(C(=O)c4ccco4)CC3)C2)cc1, the “activity, negative = inhibition” value was -10.2%. With O=C(c1cccc(F)c1)N1CCC[C@@]2(CCN(C(c3ccccc3)c3ccccc3)C2)C1 the “activity, negative = inhibition” value was -0.977%. For Cc1ccc(C(c2ccc(C)o2)c2cccc([N+](=O)[O-])c2O)o1, the AC50 was 11.2 µM (active). O=C(O)[C@@H]1[C@@H](C(=O)NCc2ccccn2)[C@@H]2C=C[C@@H]1O2 was tested, and the activity, negative = inhibition was -0.104% [at 2.29 µM]. For CCOc1cc(NC(=O)c2cccs2)c(OCC)cc1NC(=O)c1ccco1, the “activity, negative = inhibition” value was -27%. With CC1(C)CC(=O)C/C(=N/NC(=O)CCCOc2ccc(Cl)cc2Cl)C1 the AC50 was 15.8 µM (active). With Cc1ccc2nc(NC(=O)COC(=O)c3ccc(Br)o3)sc2c1 the AC50 was 4.47 µM (active). O=C1C=C(NCC2CCCO2)C2(CCCCC2)O1 (centres undefined) was tested, and the “activity, negative = inhibition” value was 11.9%. O=C(c1cnccn1)N1CCC2(CCCN(c3cccc(-c4ccccc4)c3)C2)CC1 was tested, and the AC50 was 20 µM (active). Cc1cccc(C)c1NC(=O)CS(=O)CC(=O)NCCCc1ccccc1 (centres undefined) was tested, and the “activity, negative = inhibition” value was -17.3%. Molecule C/C(=C(/CCO)SSC[C@@H]1CCCO1)N(C=O)Cc1cnc(C)nc1N has an activity, negative = inhibition of -10.8% [at 25.6 µM]. In the case of FC(F)(F)c1cccc(-c2nc3nc(Cl)c(Cl)nc3[nH]2)c1, the AC50 is reported as 0.398 µM (active). For O=c1cnc2cnc(N3CCOCC3)nc2n1CCc1ccccc1, the AC50 was 3.16 µM (active). CCN(CC)CC[n+]1ccc2c(C)c3[nH]c4ccccc4c3c(C)c2c1 was tested, and the AC50 was 2.51 µM (active). For C[C@@H]1NC(=O)C/C=C\[C@@H](C)[C@@H]2C=C[C@H](O)[C@@H](COC(=O)[C@H](C)NC(=O)C/C=C\[C@@H](C)[C@@H]3C=C[C@H](O)[C@@H](COC1=O)O3)O2, the “activity, negative = inhibition” value was -3.28% [at 11.4 µM]. For Cc1ccc(S(=O)(=O)Nc2ccc(=O)n(Cc3ccc(Cl)c(Cl)c3)c2)cc1, the AC50 was 25.1 µM (active). For O=C(CCNC(=O)Cn1ccc2ccccc2c1=O)NCCCN1CCN(c2ccc(F)cc2)CC1, the “activity, negative = inhibition” value was -11.6%. With CSc1nc(C)c2c(n1)N(c1ccc(C(C)C)cc1)CC2 the AC50 was 2 µM (active). With COC(=O)C1=C(C)[C@@H](O)[C@@H](C)[C@H](c2c(OC)c(OC)c(C)c(OC)c2OC)O1 the “activity, negative = inhibition” value was -10.1% [at 11.4 µM]. For c1ccc2cc(C3=NCCN3)ncc2c1, the AC50 was 0.501 µM (active). For O=c1c(-c2cccs2)nc2cncnc2n1-c1ccccc1, the AC50 was 12.6 µM (active). NC1CCN(c2cccc(Cl)n2)CC1 was tested, and the AC50 was 15.8 µM (active). For Cc1ccc(S(=O)(=O)NC(=O)CSc2nc3ccccc3s2)cc1, the “activity, negative = inhibition” value was -28.6%. Work on CC(C)CO/N=C1/[C@H]2O[C@@H]2[C@@H](O)[C@H]2[C@H]1CCn1c(=O)n(C)c(=O)n12 yielded an activity, negative = inhibition of 8.17% [at 11.4 µM]. COC(=O)NCC(c1cccnc1)N1CCN(c2ccccc2OC)CC1 (centres undefined) was tested, and the “activity, negative = inhibition” value was -22.4%. O=C(N/N=C/c1ccccn1)c1ccco1 was tested, and the AC50 was 15.8 µM (active). With C[C@@H](C(=O)Nc1ccc2ccccc2c1)[C@@H]1C[C@@]1(C)[C@@H](NC(=O)Oc1ccc(F)cc1)c1ccccc1 the “activity, negative = inhibition” value was -19.8%. With CN(C)Cc1ccccc1-c1nccc(NC2CC2)n1 the AC50 was 1.58 µM (active). Cc1ccc(S(=O)(=O)N2CCC(C(=O)NCc3cccnc3)CC2)cc1 was tested, and the “activity, negative = inhibition” value was -1.53%. With CN1CC[C@@]2(CCCN(C(=O)c3cc(C(F)(F)F)cc(C(F)(F)F)c3)C2)C1 the AC50 was “inactive”. For CCCCNC(=O)CCn1c(=S)[nH]c2cc3c(cc2c1=O)OCO3, the AC50 was 2.51 µM (active). CCc1ccc2c(-c3cccc(Cl)c3)nc(=O)n(CC)c2n1 was tested, and the AC50 was 0.126 µM (active). Cc1ccc(C)c(CN2C(=O)C3CCCN3c3ccc(C#N)cc32)c1 (centres undefined) was tested, and the AC50 was 12.6 µM (active). O=c1oc2cc(Oc3ccc(C(F)(F)F)cc3[N+](=O)[O-])ccc2c2c1CCCC2 was tested, and the “activity, negative = inhibition” value was -1.9%. C[C@@](O)(CNS(=O)(=O)c1ccccc1)c1ccccc1 gave an activity, negative = inhibition of -17.4% [at 11.4 µM]. With COc1ccc2[nH]cc(CCNc3ncncc3-c3c(C)noc3C)c2c1 the AC50 was 12.6 µM (active). For COC(=O)C(Cc1ccc(OC(=O)c2ccc(C(F)(F)F)cc2)cc1)N1Cc2ccccc2C1=O (centres undefined), the “activity, negative = inhibition” value was -9.91%. For Cc1cn([C@H]2C[C@H](O)[C@@H](COC(N)=O)O2)c(=O)[nH]c1=O, the “activity, negative = inhibition” value was -14.6% [at 2.29 µM]. For Cc1cnc(CNc2ncncc2-c2cccc(C#N)c2)cn1, the AC50 was 12.6 µM (active). In the case of Cc1nn(-c2ccccc2)c(Cl)c1/C=N/NC(=O)c1ccco1, the AC50 is reported as 7.08 µM (active).
